# Reference: PubChem BioAssay (NCATS)
# Values without a mark were called inactive. Inconclusive results are not listed. Activity calls are given as the source filed them. Unless noted, the call rests on the fitted dose curve; in most records, active means well fitted curve in either direction with a large enough effect (not every such curve was filed as active); inconclusive means small, poorly fitted or top-dose-only effect, or another doubt; inactive means flat fitted curve, though single readings scatter.
# Legend:
# [1] = biological target: Lysosomal acid glucosylceramidase (Homo sapiens) (UniProt P04062); test: Glucocerebrosidase-p2 (AID 348; in the data active means potency below about 10 µM; further: potency means the concentration at half of the fitted maximal effect); settings: purified GBA, blue fluorogenic substrate, 40 min
# Method in brief: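 Compounds titrated from 0.6 nM upwards against 0.2 nM enzyme in pH 5.9 citric acid/KH2PO4, taurocholate, tween-20; blue fluorogenic substrate 80 uM, 40 min room temperature, stopped and read Ex 365/Em 440 for AC50.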
# [2] = AP1 Signaling Pathway (AID 357); settings: ME-180 AP-1-bla reporter, EGF-induced, beta-lactamase ratio, 5 h; at 7.69 µM (top of the series) unless noted;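 further: ME-180 reporter cells stimulated with EGF at its EC50 level; on the % scale 0 is the no-effect control and ±100 the full control effect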
# Method in brief: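 Read-out was the 460nm/530nm emission ratio (excitation 405nm) after CCF4 loading for 2.5 hours at room temperature. Cells carried an AP-1-driven beta-lactamase reporter, were stimulated with EC50 EGF plus compound for 5 hours, and AC50 values came from titrations.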
# [3] = NFAT Signaling Pathway (AID 444); settings: Jurkat NFAT-bla M1, carbachol, beta-lactamase ratio, 5 h; at 7.69 µM (top of the series) unless noted;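 further: carbachol stimulus at about its EC50 of 1 µM final; on the % scale 0 is the no-effect control and ±100 the full control effect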
# Method in brief: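 Jurkat cells with NFAT-driven β-lactamase reporter and co-expressed M1 receptor, stimulated with carbachol (final 1 uM, ~EC50), compound titration, 5 h at 37 °C. CCF4 loaded 1 h at RT; 460/530 nm ratio gave %activity and AC50.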
# [4] = Stat Signaling Pathway (AID 446); settings: ME-180 SIE beta-lactamase reporter, IL-6 stimulated, 5 h; at 7.69 µM (top of the series) unless noted;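 further: ME-180 cervical cancer cells given 40 pM IL-6 alongside compound; SIE-controlled beta-lactamase reporter measured as 460/530 nm FRET emission ratio; on the % scale 0 is the no-effect control and ±100 the full control effect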
# Method in brief: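 Screening format detects activators and inhibitors alike: ME-180 SIE-bla cells stimulated at 40 pM IL-6 for 5 hrs with compound, then dual-emission beta-lactamase read at 405 nm excitation.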
# [5] = biological target: Glucocorticoid receptor (Homo sapiens) (UniProt P04150); test: GR-GFP Redistribution (AID 450;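 active means compounds whose dose series gives a full or clear partial fitted curve of increased nuclear translocation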; further: potency means the concentration at half of the fitted maximal effect); settings: U2OS GR-GFP nuclear translocation, laser cytometry, 2 h
# [6] = biological target: Glucocorticoid receptor (Homo sapiens) (UniProt P04150); test: GR-EFC Redistribution (AID 451; calls by dose curve; further: potency means the concentration at half of the fitted maximal effect); settings: CHO-K1 GR-EFC translocation, beta-gal luminescence, 2 h
# Method in brief: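 CHO-K1 cells expressing nuclear EA and GR-ED fragments of b-gal; compounds titrated up to 46 uM final, 2 h at 37 C. GR nuclear translocation read as complemented b-gal luminescence after 1 h RT detection.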
# [7] = biological target: Mitogen-activated protein kinase 10 (Mus musculus) (UniProt Q61831); test: JNK3 AlphaScreen Assay (AID 530); settings: JNK3 lysate, c-Jun phosphorylation; series mostly up to 57.1 µM;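 further: kinase came from lysate of stimulated human HepG2 cells; signal reports phosphorylation of biotinylated GST-cJun 1-79 at Ser73 with 10 µM ATP; on the % scale 0 is the no-effect control and ±100 the full control effect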
# Method in brief: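 qHTS format: compounds tested as titrations against IL-1beta/TNF-alpha-activated HepG2 lysate JNK3 with biotin-GST-cJun substrate and 10 uM ATP at room temperature. Loss of anti-phospho-cJun AlphaScreen signal indicates inhibition.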
# [8] = biological target: 3',5'-cyclic-AMP phosphodiesterase 4B (Homo sapiens) (UniProt Q07343); test: qHTS Assay for Inhibitors of PDE-IV (AID 607; active means well fitted activation curve with a large enough effect in the main read-out, with a control signal flat, not every such curve was filed as active; further: % of control where 0% means no effect); settings: HEK293 ACTOne CNG channel cells, membrane potential fluorescence; series mostly up to 22.9 µM
# Method in brief: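 The readout is membrane depolarisation from a cAMP-sensing CNG channel, detected with a potential dye at ex 535/em 590. Cells were HEK293-derived (endogenous PDE-IV) at 1000 cells/well, titrated up to 22.9 uM final.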
# [9] = biological target: Cytochrome P450 3A4 (Homo sapiens) (UniProt P08684); test: qHTS Assay for Activators of Cytochrome P450 3A4 (AID 885; active means well fitted curve in the direction sought with a large enough effect; an effect the other way counts as inactive or inconclusive; further: nearly all actives have a fitted effect of over 65% in size); settings: recombinant CYP3A4, Luciferin-PPXE luminescence, 60 min; series mostly up to 57.1 µM
# Method in brief: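 Steps: enzyme/substrate mix dispensed; compound added, 10 min RT; NADPH regeneration solution added, 60 min RT; luciferin detection buffer stops reaction; 20 min later luminescence measured.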
# [10] = Primary qHTS for small molecule stabilizers of the endoplasmic reticulum resident proteome: Secreted ER Calcium Modulated Protein (SERCaMP) assay (AID 1508630; active means well fitted curve in the direction sought with a large enough effect; an effect the other way counts as inactive or inconclusive; further: on the % scale 0 is the no-effect control and ±100 the full control effect); settings: SH-SY5Y GLuc-SERCaMP (Gaussia luciferase released on ER calcium loss) secretion, thapsigargin, luminescence; series mostly up to 38.4 µM
# Method in brief: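 GLuc-SERCaMP-expressing SH-SY5Y cells, pretreated 16 h with compound, are challenged with thapsigargin to empty ER calcium stores; after 4 h, coelenterazine is added directly to the medium and luminescence is imaged.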
# [11] = qHTS Assay for Identification of Small Molecule Agonists for Hypoxia Response Element Signaling Pathway (AID 914; active means well fitted activation curve with a large enough effect in the signal ratio, with a control signal flat, not every such curve was filed as active; the % refers to the signal ratio; further: potency means the concentration at half of the fitted maximal effect; on activation: % of control where 0% means no effect); settings: ME-180 (cervical carcinoma) HRE-bla reporter, beta-lactamase ratio, CoCl2, 17 h; activation: hits give high values
# Method in brief: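 Reporter activity (beta-lactamase, CCF4 460nm/530nm ratio) in HRE-bla ME-180 cells is recorded after 17 h compound exposure with EC50 CoCl2 at 37 degrees Celsius. AC50 values come from titration data.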
# [12] = Confirmation and Secondary Assay for Modulators of Hemoglobin Beta Chain Splicing at IVS2 654 locus (AID 910; active means well fitted curve in the direction sought with a large enough effect; an effect the other way counts as inactive or inconclusive;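 further: HeLa cells stably carrying EGFP split by mutant beta-globin IVS2-654 intron; % of control where 0% means no effect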); settings: HeLa EGFP-654 splicing reporter, GFP fluorescence, 48 h; series mostly up to 38.3 µM
# Method in brief: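 HeLa cells stably expressing EGFP interrupted by β-globin IVS2-654 intron, seeded overnight in Opti-MEM/2% FCS, then treated 2 days at 37 °C. Restored splicing read as total peak GFP intensity per well by laser scanning cytometry (488 nm excitation, 500–520 nm emission); 500 nM antisense PNA as control.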
# Sequence of 3',5'-cyclic-AMP phosphodiesterase 4B (Homo sapiens) (Q07343 whole entry, looked up): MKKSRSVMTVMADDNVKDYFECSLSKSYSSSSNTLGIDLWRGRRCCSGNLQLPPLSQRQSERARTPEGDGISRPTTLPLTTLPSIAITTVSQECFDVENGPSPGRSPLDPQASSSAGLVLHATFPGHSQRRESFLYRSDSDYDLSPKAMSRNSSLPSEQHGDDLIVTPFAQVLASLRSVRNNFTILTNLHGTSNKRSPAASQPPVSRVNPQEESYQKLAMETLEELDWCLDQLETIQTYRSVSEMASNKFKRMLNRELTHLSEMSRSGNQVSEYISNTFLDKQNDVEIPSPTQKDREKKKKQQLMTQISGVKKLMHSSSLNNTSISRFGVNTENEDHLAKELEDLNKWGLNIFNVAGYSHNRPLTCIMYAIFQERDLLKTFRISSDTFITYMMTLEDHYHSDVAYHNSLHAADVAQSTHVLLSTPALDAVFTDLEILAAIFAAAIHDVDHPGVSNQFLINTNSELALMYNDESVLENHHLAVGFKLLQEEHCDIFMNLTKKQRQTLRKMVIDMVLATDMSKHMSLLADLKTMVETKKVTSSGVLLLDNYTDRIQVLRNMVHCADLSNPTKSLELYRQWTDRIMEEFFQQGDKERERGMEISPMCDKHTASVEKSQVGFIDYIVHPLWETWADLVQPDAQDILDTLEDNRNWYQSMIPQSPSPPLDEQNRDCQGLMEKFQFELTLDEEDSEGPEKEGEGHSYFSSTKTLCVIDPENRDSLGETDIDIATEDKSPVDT
# Sequence of Glucocorticoid receptor (Homo sapiens) (P04150 whole entry, looked up, the tested form may be a part): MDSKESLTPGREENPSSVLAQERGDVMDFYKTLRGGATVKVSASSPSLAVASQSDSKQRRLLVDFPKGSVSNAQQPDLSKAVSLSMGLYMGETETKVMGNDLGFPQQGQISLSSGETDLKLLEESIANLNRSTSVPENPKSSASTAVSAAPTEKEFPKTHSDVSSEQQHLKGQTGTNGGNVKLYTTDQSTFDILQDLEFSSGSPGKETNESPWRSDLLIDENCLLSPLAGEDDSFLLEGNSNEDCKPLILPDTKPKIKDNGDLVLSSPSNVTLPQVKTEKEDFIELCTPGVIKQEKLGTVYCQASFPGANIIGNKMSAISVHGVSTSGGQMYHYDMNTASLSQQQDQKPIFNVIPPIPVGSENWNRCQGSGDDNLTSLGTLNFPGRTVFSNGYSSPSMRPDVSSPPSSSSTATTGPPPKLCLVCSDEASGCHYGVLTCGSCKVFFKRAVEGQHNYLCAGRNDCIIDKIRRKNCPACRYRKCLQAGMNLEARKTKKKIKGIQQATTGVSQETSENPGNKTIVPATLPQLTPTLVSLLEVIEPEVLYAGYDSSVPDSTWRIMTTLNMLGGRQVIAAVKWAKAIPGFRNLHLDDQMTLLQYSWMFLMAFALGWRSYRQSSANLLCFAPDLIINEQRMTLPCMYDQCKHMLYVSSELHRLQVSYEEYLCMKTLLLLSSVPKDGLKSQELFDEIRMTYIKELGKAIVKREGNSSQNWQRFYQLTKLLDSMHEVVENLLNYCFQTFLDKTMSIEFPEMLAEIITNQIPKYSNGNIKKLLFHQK
# Sequence of Lysosomal acid glucosylceramidase (Homo sapiens) (P04062 whole entry, looked up): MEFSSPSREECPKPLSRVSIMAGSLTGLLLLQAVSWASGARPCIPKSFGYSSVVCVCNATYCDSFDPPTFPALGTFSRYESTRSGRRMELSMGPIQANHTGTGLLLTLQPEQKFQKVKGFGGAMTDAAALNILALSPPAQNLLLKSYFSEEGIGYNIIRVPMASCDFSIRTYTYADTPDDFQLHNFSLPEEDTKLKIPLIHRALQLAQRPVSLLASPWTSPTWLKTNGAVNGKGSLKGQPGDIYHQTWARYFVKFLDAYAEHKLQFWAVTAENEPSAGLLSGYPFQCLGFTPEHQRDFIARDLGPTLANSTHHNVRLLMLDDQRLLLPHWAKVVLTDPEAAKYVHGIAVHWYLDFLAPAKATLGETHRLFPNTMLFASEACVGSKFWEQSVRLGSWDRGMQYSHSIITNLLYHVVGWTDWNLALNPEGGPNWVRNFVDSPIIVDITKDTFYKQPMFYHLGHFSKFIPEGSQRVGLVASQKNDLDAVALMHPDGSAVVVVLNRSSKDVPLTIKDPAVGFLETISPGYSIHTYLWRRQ
# Sequence of Cytochrome P450 3A4 (Homo sapiens) (P08684 whole entry, looked up): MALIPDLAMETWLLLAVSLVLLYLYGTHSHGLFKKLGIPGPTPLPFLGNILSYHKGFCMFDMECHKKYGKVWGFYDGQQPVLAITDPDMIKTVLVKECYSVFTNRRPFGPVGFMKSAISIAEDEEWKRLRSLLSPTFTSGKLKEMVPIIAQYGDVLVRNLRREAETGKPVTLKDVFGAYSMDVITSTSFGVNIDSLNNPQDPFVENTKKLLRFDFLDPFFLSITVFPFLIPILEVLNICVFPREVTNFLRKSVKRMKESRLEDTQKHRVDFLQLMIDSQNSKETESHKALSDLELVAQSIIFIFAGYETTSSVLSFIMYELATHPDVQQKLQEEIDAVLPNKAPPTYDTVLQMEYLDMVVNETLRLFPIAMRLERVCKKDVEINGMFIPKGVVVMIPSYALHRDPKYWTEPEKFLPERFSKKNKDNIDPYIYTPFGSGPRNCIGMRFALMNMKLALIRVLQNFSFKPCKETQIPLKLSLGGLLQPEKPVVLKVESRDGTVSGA
SMILES,Potency [1] [µM],"activity change, negative = inhibition [2]","activity change, negative = inhibition [3]","activity, negative = inhibition [4]",Potency [5] [µM],Potency [6] [µM],Potency [7],Potency [8],Potency [9],outcome [10],Potency [11],Potency [12],activation [11] [%]
COc1ccc(-n2c(=O)c(-c3ccc(F)cc3)nc3cnc(OC)nc32)cc1,> 11.4,-6.43%,8.51%,-13.4%,> 9.22,> 46,inactive,inactive,inactive,inactive,–,–,–
COc1cccc(Cn2c(=O)c(-c3cccs3)nc3cnc(Nc4ccccc4)nc32)c1,> 11.4,-5.18%,-18.8%,-0.21%,> 9.22,> 46,inactive,inactive,–,inactive,–,–,–
COCC(=O)N1CCC2(CCN(Cc3cc(C(F)(F)F)cc(C(F)(F)F)c3)CC2)CC1,> 11.4,4.92%,-3.18%,8.32%,–,> 46,inactive,inactive,–,inactive,–,–,–
COc1ncc2nc(-c3ccc(F)cc3)c(=O)n(C[C@H]3CCCO3)c2n1,> 11.4,3.08%,-6.14%,-1.31%,> 9.22,> 46,inactive,inactive,–,inactive,–,–,–
COc1cccc(Cn2c(=O)c(-c3ccc(Cl)cc3)nc3cnc(N(C)C)nc32)c1,> 11.4,122% [activator] (active),154% [activator] (active),215% [activator] (active),> 9.22,> 46,inactive,inactive,–,inactive,0.316 µM (active),–,–
COc1cccc(Cn2c(=O)c(-c3ccc(F)c(F)c3)nc3cncnc32)c1,> 11.4,-5.97%,-0.724%,2.07%,> 9.22,> 46,–,inactive,–,inactive,–,–,–
O=c1c(-c2cccc(Cl)c2)nc2cncnc2n1Cc1ccc(F)cc1,> 11.4,-7.68%,-0.975%,-5.55%,> 9.22,> 46,inactive,–,inactive,inactive,–,–,–
O=c1c(-c2ccc(F)c(F)c2)nc2cncnc2n1Cc1ccc(F)cc1,> 11.4,2.91%,-2.88%,1.58%,> 9.22,> 46,inactive,inactive,–,inactive,–,–,–
COc1ncc2nc(-c3ccc(Cl)cc3)c(=O)n(CCc3ccccc3)c2n1,> 11.4,-3.59%,-9.46%,1.11%,> 9.22,> 46,inactive,inactive,–,inactive,–,–,–
COCCn1c(=O)c(-c2cc(F)cc(F)c2)nc2cnc(OCc3ccccc3)nc21,> 11.4,8.07%,-6.33%,-6.5%,> 9.22,> 46,inactive,inactive,–,inactive,–,–,–
COc1ccc(C(=O)N2CCC[C@@]3(CCN(C)C3)C2)cc1,> 11.4,10.5%,-2.06%,1.69%,–,> 46,inactive,inactive,–,inactive,–,–,–
COc1ncc2nc(CCc3ccccc3)c(=O)n(Cc3ccc(F)cc3)c2n1,> 11.4,-3.95%,-13.1%,2.49%,> 9.22,> 46,inactive,–,–,inactive,–,–,–
Cc1cnc(CNc2ncnc3ccc(-c4ccccc4C#N)cc23)cn1,> 11.4,9.76%,0.584%,-10.7%,> 46,> 46,inactive,inactive,–,inactive,–,inactive,–
COc1ncc2nc(CCc3ccccc3)c(=O)n(Cc3cccs3)c2n1,> 11.4,-2.76%,-5.02%,-3.9%,> 9.22,> 46,inactive,–,–,inactive,–,–,–
O=C(c1csnn1)N1CCC2(CCCN(c3ncccn3)C2)CC1,> 11.4,5.51%,2.44%,1.38%,–,> 46,inactive,inactive,–,inactive,–,–,–
O=c1c(-c2cccc(F)c2)nc2cncnc2n1Cc1ccccc1,> 11.4,-7.86%,-7.28%,-8.08%,> 9.22,> 46,–,–,inactive,inactive,–,–,–
O=c1c(-c2ccc(Cl)cc2)nc2cncnc2n1Cc1ccccc1,> 11.4,-10.4%,-17%,-3.39%,> 9.22,> 46,inactive,inactive,inactive,inactive,–,–,-4.75
